Assay results as given in the supplement of paper PMC10338343.
± gives the standard deviation.

Test system: MILI (PIWIL2) piRISC loaded with L1MC piRNA (26 nt)
Test: pre-steady-state target cleavage rate (min^-1); guide: L1MC piRNA 5'p-UAACUAAAUACUAUGCAAGCUGUAGG; MIWI and MILI are mouse PIWI proteins and EfPiwi is from a freshwater sponge; tags in brackets are library labels; higher = faster piRNA-guided slicing of the target
Conditions: auxiliary factor: 500 nM mouse GTSF1
How it was run: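 A burst-and-steady-state fit was used to obtain the pre-steady-state cleavage rate. The input data were sequencing reads of uncleaved targets, normalised to depth and to weakly complementary targets, from a […] transcribed, DNA-blocked target RNA library mixed with 1 nM active affinity-purified piRISC holding one synthetic guide, with or without 500 nM GTSF1 partner protein, in HEPES–potassium acetate buffer at 33 °C for 0–8 or 0–960 min. Three trials were pooled and k3 was capped at 0.0001 min^-1.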
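Further: 1 nM active piRISC with 0.1 nM target library at 33 °C single turnover.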

Sequence	pre-steady-state target cleavage rate
UCCUGCUACAGCUUGCAUCAGUAUUUAGUUA	0.015 ± 0.0065
UCCUGGAUGUGCUUGCAUAGUAUUUCAGUUA	0.0278 ± 0.01
UCCUGGUACAGGUUGCAUAGUAUUUAGAAA	0.043 ± 0.013
UCCUGGAUCUCGUUGCAUAGUAUUUAGAAA	0.141 ± 0.024
UCCUCCUACAGCUACGAUAGUAUUUACAAA	0.0587 ± 0.019
UCCUGGAACAGCUUGCAUAGUUUAUAGUUA	0.029 ± 0.0097
UCCUGGAUCAGCUUGCUAUGUAUUUACAAA	0.00475 ± 0.0036
UCCUGGAUGUCGUAGCAUAGUAUUUAGUAA	0.0538 ± 0.01
UCCUGGAUGAGCUUGCAUACUAUUUUGUUA	0.0073 ± 0.005
UCCUCCUACAGCUUGCAUUCUAUUUAGAAA	0.0122 ± 0.0056
UCCUGGAUGUCCAUGCAUAGAAUUUAGUUA	0.0111 ± 0.0048
UCCUGGAUGAGCUUGCAUAGUAUUAGUUA	0.0846 ± 0.015
UCCUGCUACAGCAUGCAUAGUAUUUACAAA	0.146 ± 0.043
UCCUGGAUGUGCUUGCUUAGUAUUUAGAUA	0.141 ± 0.032
UCCUGGAUGUCCUAGCUUAGUAUUUAGUUA	0.0102 ± 0.0041
UCCUGGUUCAGCUUGCAUAGUAUUUAGAUA	0.106 ± 0.022
UCCUGGAACAGCUUGCAUAGAUAUUAGUUA	0.0112 ± 0.0053

Sequence	pre-steady-state target cleavage rate
UCCUGGUACAGCUUGCAGUAGUAUUUAGUUA	0.00495 ± 0.0037
UCCUGCUACAGCUUGCAUUCAAUUUAGUUA	0.00485 ± 0.0037
UCCUGGAUGAGCUUGCAAAGUAUUUAGAUA	0.117 ± 0.022
UCCUCCUACAGCUUGCAAUGUAUUUACAAA	0.0431 ± 0.011
UCCUGGAACACCUUGCAUAGUAUUUAGAAA	0.146 ± 0.031
UCCUGGAUGUCCUUGCUAAGUAUUUAGUAA	0.0128 ± 0.006
UCCUCCUACUCGUUGCAUAGUAUUUACAAA	0.0372 ± 0.012
UCCUCCUACUCGUUGCAUAGUAUUUUCAAA	0.0494 ± 0.013
UCCUGGAACAGCUUGCAUAGUAUUAUCAAA	0.0521 ± 0.017
UCCUCCUACAGCUUGCUAUGUAUUUAGAAA	0.00902 ± 0.0042
UCCUCCUACAGCUUGCACUAGUAUUUAGUUA	0.0877 ± 0.019
UCCUGGAUCAGCAUGCAUAGAAUUUAGUUA	0.0386 ± 0.0077
UCCUGGUACAGCUUGCAAAGUAUAUAGUUA	0.0931 ± 0.016
UCCUGGAUCAGCUUCCAUAGAAUUUAGUUA	0.0103 ± 0.0054
UCCUGGAUGUCCUUGCAUAGUAUUAGUUA	0.0068 ± 0.004
UCCUCCUUCAGCUUGCAUAGUAUUUAGAAA	0.119 ± 0.021
UCCUGGAUGUCGAAUCAUAGUAUUUAGUUA	0.00554 ± 0.0026
